Screening data (PubChem)
The list is not random: actives were taken first. Their share in the collection is about 1.2%.
GSH bead fluor: GSH bead compound fluorescence profile. GSH beads flow cytometry, compound fluorescence 488/530 nm; active compounds read high. fluorescence (KMESF) at 10 µM. 190,000 tested, 0.25% active. AID 1776; in the data active means fluorescence above about 89;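 further: glutathione beads carrying GST-tagged Bcl family fusion proteins plus one bare bead set; values are compound well signal with DMSO vehicle wells as background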
RGS4-Gao reg: human RGS4-Galphao interaction regulation. P09471. AID 1415. 220,000 tested, 0.33% active. binding response (% of control), % at 10 µM. Multiplexed bead flow cytometry, RGS4-Galphao binding; actives lie on both sides; in the data active means binding response below about 49% or above about 150%; inactive means in between;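 further: fluorescent Galphao activated with aluminum fluoride binding bead-coupled RGS4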
Target sequence (P09471 whole entry, looked up): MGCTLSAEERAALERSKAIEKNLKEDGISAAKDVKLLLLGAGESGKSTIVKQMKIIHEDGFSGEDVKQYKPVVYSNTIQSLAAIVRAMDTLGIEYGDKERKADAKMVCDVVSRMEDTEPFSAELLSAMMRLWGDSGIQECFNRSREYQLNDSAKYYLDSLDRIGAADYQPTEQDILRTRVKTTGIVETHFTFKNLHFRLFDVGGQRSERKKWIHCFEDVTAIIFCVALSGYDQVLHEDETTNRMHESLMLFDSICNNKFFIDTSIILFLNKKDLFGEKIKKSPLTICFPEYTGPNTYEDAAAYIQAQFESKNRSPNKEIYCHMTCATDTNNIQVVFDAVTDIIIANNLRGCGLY
RGS7-Gao: modulates binding of RGS7 to human Galphao | AID 1439 | binding response (% of control), % at 10 µM | Multiplexed bead flow cytometry; actives lie on both sides | 220,000 tested, 0.35% active | P09471; in the data active means binding response below about 49% or above about 150%; inconclusive means no clear call, values can overlap the other calls; inactive means in between;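 further: fluorescent Galphao held in activated GDP-AlF4 state binding bead-coupled RGS7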
RGS16-Gao HTS: RGS16-Galphao interaction regulator (human); binding response (% of control), % at 10 µM; 220,000 tested, 0.38% active; bead-based flow cytometry RGS16-Galphao binding, fluorescence; actives lie on both sides; O15492+P09471;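 further: Galphao activated by GDP with aluminum fluoride before binding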
Avidin fluor: compound fluoresces at 488/530 nm on avidin beads; compound fluorescence 488/530 nm, flow cytometry; active compounds read high; fluorescence (KMESF) at 10 µM; 220,000 tested, 0.38% active; AID 1775; in the data active means fluorescence above about 47
RGS8-Gao reg: human RGS8-Galphao interaction regulation | P09471 | multiplexed bead flow cytometry, RGS8-Galphao binding; actives lie on both sides | response (percent of control binding), % at 10 µM | 220,000 tested, 0.34% active; in the data active means response below about 60% or above about 140%; inactive means in between;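 further: Galphao activated as the GDP aluminium fluoride complex binding bead-coupled RGS8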
RGS4-Gao HTS: RGS4-Galphao interaction regulator (human); shares compounds with RGS16-Gao HTS; multiplexed bead flow cytometry, RGS–Galpha-o binding; RGS4–Galpha-o binding response, % at 10 µM; 1,600 tested, 99% active; AID 1504;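 further: fluorescently labeled Galpha-o bound to GDP with aluminium fluoride binding biotinylated RGS beads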
Target sequence (P09471 whole entry, looked up): as above
Target sequence (P49798 whole entry, looked up): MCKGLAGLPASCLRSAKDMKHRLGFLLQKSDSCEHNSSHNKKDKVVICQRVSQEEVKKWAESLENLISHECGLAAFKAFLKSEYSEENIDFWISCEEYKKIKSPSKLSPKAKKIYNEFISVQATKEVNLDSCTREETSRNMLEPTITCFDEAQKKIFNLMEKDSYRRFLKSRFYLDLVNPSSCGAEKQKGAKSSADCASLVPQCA
Biotin-avidin: counter-screen: compounds disrupting biotin binding to avidin beads; shares compounds with RGS16-Gao HTS; streptavidin beads, fluorescein-biotin binding, flow cytometry; inhibition, % at 10 µM; 1,700 tested, under 10 active; AID 1783;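 active means inhibition above 50%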;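 further: median green fluorescence of gated singlet beads compared with DMSO control wells; 0% = DMSO wells and 100% = complete loss of bead fluorescence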
RGS8-Gao single: confirmation of regulators of human RGS8-Galphao interaction. shares compounds with RGS16-Gao HTS. AID 1836. bead-based flow cytometry RGS8-Galphao binding, fluorescence; actives lie on both sides. 1,700 tested, 3% active. binding response (% of control), % at 10 µM; in the data active means binding response below about 72% or above about 130%; inactive means in between;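 further: Galphao activated as GDP AlF4 complex before binding bead RGS8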
RGS7-Gao single: RGS7-Galphao interaction regulation, single point confirmation. bead-based flow cytometry RGS7-Galphao binding; actives lie on both sides. shares compounds with RGS16-Gao HTS. response (percent of control binding), % at 10 µM. 1,700 tested, 7.8% active; in the data active means response below about 75% or above about 130%; inactive means in between;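 further: fluorescent Galphao activated with GDP and aluminum fluoride binding bead-coupled RGS7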
RGS16-Gao conf: confirmation of regulators of human RGS16-Galphao interaction; shares compounds with RGS16-Gao HTS; bead-based flow cytometry, RGS16-Galphao binding; actives lie on both sides; response (% of control binding), % at 10 µM; 1,700 tested, 4% active; AID 1838; in the data active means response below about 74% or above about 130%; inactive means in between;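 further: Galphao activated as the GDP aluminium fluoride complex binding bead-coupled RGS16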
RGS4-Gao single: confirmation of regulators of human RGS4-Galphao interaction. shares compounds with RGS16-Gao HTS. 1,700 tested, 4% active. binding response (% of control), % at 10 µM. RGS4-Galphao binding, multiplexed bead flow cytometry; actives lie on both sides; in the data active means binding response below about 74% or above about 130%; inactive means in between
RGS19-Gao conf: RGS19-Galphao interaction regulation, single point confirmation; shares compounds with RGS16-Gao HTS; bead-based flow cytometry RGS19-Galphao binding; actives lie on both sides; response (percent of control binding), % at 10 µM; 1,700 tested, 5% active; AID 1841; in the data active means response below about 50% or above about 160%; inactive means in between;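 further: 100% = no compound control and 0% = blank background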
Active calls of the source: *; ? = inconclusive; . = no result given; [ ] = remark or other dose. Unless noted, how the calls were made is not given here.

SMILES | GSH bead fluor | RGS4-Gao reg | RGS7-Gao | RGS16-Gao HTS | Avidin fluor | RGS8-Gao reg | RGS4-Gao HTS | Biotin-avidin | RGS8-Gao single | RGS7-Gao single | RGS16-Gao conf | RGS4-Gao single | RGS19-Gao conf
COc1ccc(Cn2c(=O)n(Cc3ccco3)c(=N)c3c4c(sc32)COC(C)(C)C4)cc1 | 27 | 115 | 175*[activator] | 117 | 125* | 101 | 115* | 2 | 102 | 100 | 104 | 102 | 97
COc1ccccc1-c1noc(-c2cc(OC)c(OC)c(OC)c2)n1 | 21 | 106 | 103 | 112 | 26 | 105 | . | . | . | . | . | . | .
Cc1cccc(NC(=O)COc2ccc(/C=N\n3cnnc3)cc2)c1 | 12 | 100 | 100 | 93 | 5 | 99 | . | . | . | . | . | . | .
O=C1CC(c2ccccc2)=Nc2ccccc2N1 | 37 | 103 | 100 | 97 | 13 | 101 | . | . | . | . | . | . | .
O=C(O)C1CC=CCC1C(=O)NNc1ccccc1 (stereo unspecified) | 28 | 97 | 101 | 100 | 10 | 102 | . | . | . | . | . | . | .
COc1ccc(-n2nc(C(=O)NCC(=O)N3CCN(C)CC3)c3ccccc3c2=O)cc1OC | 40 | 108 | 110 | 222 | 7 | 142*[activator] | 108* | 0 | 100 | 99 | 98 | 98 | 92
CCOC(=O)/C(C#N)=N/Nc1c(C)n(C)n(-c2ccccc2)c1=O | 11 | 102 | 103 | 101 | 9 | 103 | . | . | . | . | . | . | .
CC(=O)Nc1ccc(OS(=O)(=O)c2cc(Cl)ccc2C)cc1 | 25 | 100 | 97 | 99 | 9 | 98 | . | . | . | . | . | . | .
Cc1nn(C(C)C(=O)NCCCc2ccccc2)c(=O)c2cc3occc3n12 (stereo unspecified) | 25 | 134 | 139 | 167 | 9 | . | . | -2 | 93 | 88 | 95 | 93 | 80
Cc1nc2ccccc2n1CCCOc1ccccc1 | 29 | 102 | 102 | 108 | 5 | 103 | . | . | . | . | . | . | .
CCC1CSC(Nc2ccc(C(=O)/C=C/c3cccc(C)c3)cc2)=N1 (stereo unspecified) | 13 | 104 | 104 | 114 | 8 | 106 | . | . | . | . | . | . | .
CC(=O)COC(=O)CNC(=O)c1ccc(Br)cc1 | 33 | 138 | 137 | . | 2 | 167*[activator] | 138* | . | . | . | . | . | .
COc1ccc(NS(=O)(=O)c2ccc3c(c2)NC(=O)CO3)cc1 | 13 | 104 | 104 | 102 | 10 | 103 | . | . | . | . | . | . | .
CSc1nc(-c2ccccc2)nn1S(=O)(=O)c1ccc(Cl)cc1 | 12 | 87 | 84 | 86 | 9 | 91 | . | . | . | . | . | . | .
CN1CCN(/C(=N\O)c2nonc2N)CC1 | 24 | 99 | 97 | 108 | 5 | 103 | . | . | . | . | . | . | .
O=C(NCc1ccccc1)C1CCC1 | 12 | 96 | 96 | 14* | 6 | 86 | 96* | 0 | 98 | 95 | 97 | 98 | 97
Cc1cc2cc(CCNC(=O)c3cccc([N+](=O)[O-])c3)c(=O)[nH]c2cc1C | 10 | 35* | 37* | 37 | 0 | 61 | . | 0 | 100 | 100 | 100 | 99 | 104
N=C1c2ccccc2CN1NC(=O)c1cccc(S(=O)(=O)N2CCOCC2)c1 | 12 | 116 | 114 | 236*[activator] | 10 | 126 | 116* | 2 | 108 | 165*[activator] | 126*[activator] | 127*[activator] | 324*[activator]
c1ccc(-c2nnsc2-c2nc3ccccc3[nH]2)cc1 | 18 | 84 | 62 | 99 | 6 | 56* | 84* | -1 | 106 | 107 | 104 | 107 | 100
Cc1ccc(CN2CCN(/N=C/C(Br)=C\c3ccccc3)CC2)cc1 | . | 100 | ? | 96 | 8 | 103 | . | . | . | . | . | . | .
CCCN1C(=O)C2(SC(NC(C)=O)=NN2C(C)=O)c2cc(C)cc(C)c21 (stereo unspecified) | . | 98 | ? | 96 | 3 | 79 | . | 4 | 110 | 98 | 113 | 100 | 99
NS(=O)(=O)c1ccc(CNC(=O)/C=C/c2ccco2)cc1 | . | 98 | ? | 97 | 8 | 94 | . | -2 | 91 | 93 | 95 | 96 | 85
CCCCn1cnc(C(=O)OCC)c1N | 21 | 103 | 101 | 105 | 14 | 102 | . | . | . | . | . | . | .
Cc1cccc(OCC(=O)N2CCOCC2)c1 | 11 | 160*[activator] | 271*[activator] | 123 | 277* | 97 | . | 0 | 101 | 95 | 103 | 101 | 101
NC1=NC(=O)CC(C(=O)NCCc2ccccc2)S1 (stereo unspecified) | 10 | -82* | -29* | -73* | . | 3.8* | . | -2 | 115 | 161*[activator] | 130*[activator] | 137*[activator] | 326*[activator]
SMILES | GSH bead fluor | RGS4-Gao reg | RGS7-Gao | RGS16-Gao HTS | Avidin fluor | RGS8-Gao reg | RGS4-Gao HTS | Biotin-avidin | RGS8-Gao single | RGS7-Gao single | RGS16-Gao conf | RGS4-Gao single | RGS19-Gao conf
COc1cc(CN2CCC(C(=O)N3CCN(c4ccccc4F)CC3)CC2)cc(OC)c1OC | 35 | 100 | 99 | 102 | 8 | 100 | . | . | . | . | . | . | .
COc1ccc(S(=O)(=O)Cc2ccc(C(=O)NCCc3ccc(S(N)(=O)=O)cc3)o2)cc1 | 22 | 105 | 110 | 183*[activator] | 9 | 121 | 105* | -1 | 107 | 85 | 110 | 93 | 66
CC1=NN(C(C#N)c2ccc(F)cc2)C(C)(C)C1 (stereo unspecified) | 16 | 50* | 44* | 45 | 4 | 58* | . | 0 | 104 | 111 | 107 | 109 | 103
CCOc1cc(CNc2ccc3c(c2)CCC3)ccc1OC | 25 | 102 | 99 | 100 | 12 | 98 | . | . | . | . | . | . | .
Cc1ccc(SCc2nc3ncccn3c2Br)cc1 | . | . | . | . | 75* | . | . | 0 | 96 | 91 | 92 | 94 | 88
COCCn1c(N)c(N(Cc2ccccc2)C(=O)c2oc3ccccc3c2C)c(=O)[nH]c1=O | 13 | 102 | 102 | 101 | 7 | 102 | . | . | . | . | . | . | .
